In the library only some 2.1% were active in any assay of this set; here they are far more common.
FUS yeast rescue: rescues growth of FUS-expressing yeast; Potency, µM (top dose mostly 76.6 µM), hits mostly activators; S. cerevisiae FUS-expressing, growth rescue, OD600, 24 h; actives 0.24% (n = 390,000);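 also: plate controls were DMSO vehicle for no effect and reference control for full effect; nearly all actives have a fitted effect of over 55% in size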
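Compound concentration series was pinned onto galactose-induced FUS-expressing yeast seeded at OD 0.005. Plates sat 24hr at 30C; absorbance at 600 nm gave growth. DMSO served as background control.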
aSyn yeast inh: rescues yeast growth from alpha-synuclein toxicity; Yeast expressing alpha-synuclein, growth rescue, BacTiter-Glo, 24 h; Potency, µM (doses to about 46.1 µM), without a hit: at the top dose growth rescue (activation), usual class: activators; actives 0.14% (n = 370,000); AID 652106; also: % of control where 0% means no effect; nearly all actives have a fitted effect of over 65% in size
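Screening used galactose-induced yeast with toxic alpha-synuclein levels, exposed to compound for 24 hr at 30 deg C. Cell growth, read with BacTiter-Glo luminescence, gave the measured signal.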
Abeta rescue: compounds reversing amyloid beta toxicity in yeast; yeast expressing A-beta42, growth rescue, OD600, 48 h; response scale: 0% DMSO, 100% iron-clioquinol control; Potency, µM (series often up to 46.1 µM), hits mostly activators; actives 0.063% (n = 410,000); AID 1347071; also: nearly all actives have a fitted effect of over 55% in size
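Yeast A-beta toxicity model in growth medium with pinned compounds, 48 h at 30 C; growth read as absorbance at 600 nm. Normalized to FeCl3/clioquinol equimolar mix (positive) and DMSO (negative).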
TDP43 rescue: rescues yeast growth from TDP-43 toxicity. Potency, µM (series often up to 46.1 µM), without a hit: at the highest dose growth rescue (activation), hits mostly activators. TDP-43 expressing yeast growth rescue, BacTiter-Glo, 24 h. actives 1.8% (n = 410,000). AID 652104; also: % of control where 0% means no effect; nearly all actives have a fitted effect of over 50% in size
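In this qHTS, compounds that restore growth of yeast expressing TDP-43 appear as activators. Cells (OD600=0.02, galactose medium, raffinose-pregrown) are incubated with compound 24 hr at 30 deg C and growth is quantified by BacTiter-Glo.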
Active calls of the source: *; i = inactive; ? = inconclusive; / = no result given. Calls follow the shape of the dose curve; as a rule, active = well fitted curve in the direction sought with a large enough effect; inconclusive = small, poorly fitted or top-dose-only effect, or another doubt; inactive = no such curve, though single readings can be large; an effect the other way counts as inactive or inconclusive. Potency is read from the fitted curve at half-maximal effect.

SMILES | FUS yeast rescue | aSyn yeast inh | Abeta rescue | TDP43 rescue
O=C(c1ccc(CS(=O)c2ccccc2Cl)o1)N1CCN(c2ccccc2)CC1 (configuration not stated) | i | 0% | i | ?
C[C@@H]1CCCN1c1ccc2c(c1)O[C@@H]1CCN(C1)S2(=O)=O | i | / | / | /
O=C(CSc1ccccc1Cl)c1ccco1 | i | 0% | i | 16µM*
COc1ccc(-c2nnc3sc(COc4ccccc4)nn23)cc1 | i | 7% | i | 2.8µM*
COc1ccc(N2CCN(C(=O)c3cn(C)c(=O)c4c3c3ccccc3n4C)CC2)cc1 | i | 9% | i | -24%
O=C(/C=C/c1ccc2c(c1)OCCO2)c1ccccc1 | i | -3% | i | 16µM*
CCOC(=O)N1CCC(N(CCN(C)C)C(=S)Nc2cccc(C)c2)CC1 | i | -2% | i | 2%
CCc1nnc(NC(=O)C2=CCN(S(=O)(=O)c3ccccc3)CC2)s1 | ? | 6% | i | 5%
COc1ccc(NC(=O)c2ccc(-n3cnnn3)cc2)c([N+](=O)[O-])c1 | i | 0% | i | -17%
Cc1cc(OCCn2nc(C(=O)O)c3ccccc3c2=O)ccc1C(C)C | i | -15% | i | 21%
Cc1cc(C)c(C#N)c(Sc2nc(C)c([N+](=O)[O-])c(C)c2C#N)n1 | i | -14% | i | 20µM*
Cc1c(C(=O)c2ccc3c(c2)OCO3)ccc2c1OCO2 | / | 5% | i | 18µM*
CCn1c(-c2cc(-c3ccc(OC(C)C)cc3)nc3ccccc23)n[nH]c1=S | 35µM* | -4% | i | ?
CC(C)Cc1nc(N2CCN(C(=O)c3ccccc3)CC2)c(C#N)c2c1CCC2 | ? | 3% | i | 25µM*
Cc1ccc(Cl)cc1-n1ncc2c(NCCC3=CCCCC3)ncnc21 | ? | / | i | 35µM*
O=C(O)c1cc(-c2ccccc2)c(N2CCOCC2)s1 | i | -2% | i | -3%
COc1ccc(N2CCN(c3ncnc4c3nc3n4CCCCC3)CC2)cc1 | i | / | i | 16%
Cc1nc(-c2ccccc2)sc1-c1ccnn1C | i | 0% | i | 16%
COc1cccc(NC(=O)c2nc(SC)ncc2Cl)c1 | i | -15% | i | 2%
Cc1ccc(CSc2ccc3nnc(-c4ccccn4)n3n2)cc1 | i | -1% | i | 20µM*
Cc1ccc2c(c1)CCCN2C(=O)c1ccoc1C | 5.6µM* | 2% | i | -18%
COC(=O)c1ccc(CSc2nnc3ccc4ccccc4n23)cc1 | i | / | i | 35µM*
O=C(NCc1csc(-c2ccccc2)n1)c1cc(F)cc2c1OCOC2 | i | 6% | i | 13µM*
O=C(O)c1ccccc1/C=N/n1c(C2CCCCC2)n[nH]c1=S | i | -3% | i | 16%
CC(C)S(=O)(=O)c1oc(-c2cccs2)nc1S(=O)(=O)c1ccc(F)cc1 | i | / | i | 8.9µM*
SMILES | FUS yeast rescue | aSyn yeast inh | Abeta rescue | TDP43 rescue
COc1ccc(C(=O)Nc2cccc(NC(=O)c3cccs3)c2)cc1 | i | 4% | i | ?
CN(c1ccccc1C(=O)Nc1cccc(Br)c1)S(=O)(=O)c1ccccc1 | i | 10% | i | 28µM*
COc1ccc(-c2c3c(=O)n(C)c(=O)n(C)c3cn2-c2ccc(O)cc2)cc1 | i | 1% | i | -7%
Cc1cc(S(=O)(=O)Nc2noc3ccccc23)ccc1F | i | -22% | i | 11µM*
NC(=O)[C@H]1CC2(CC(c3cccc(NC(=O)[C@H]4CCC(=O)N4)c3)=NO2)CN1C(=O)CC(c1ccccc1)c1ccccc1 (some centres not stated) | ? | -5% | i | 2%
CN(C)c1cccc(NC(=O)c2cccc3c(-c4ccc(F)c(F)c4)coc23)c1 | i | 4% | i | 14µM*
O=C(Nc1cccc(C(F)(F)F)c1)c1cccc2c(-c3cccnc3)coc12 | i | -1% | i | 16µM*
C/C(=N\O)C(=O)C(CN1CCCCC1)CN1CCCCC1 | i | 14µM* | i | -29%
CC1CCC(C(O)(C(=O)O)C2CCCCC2)CC1C (configuration not stated) | / | 14% | i | 18µM*
CC(C)(C)C(=O)Nc1ccccc1C(=O)Nc1cc(Cl)ccc1Cl | i | -1% | i | 22µM*
CCCOc1ccc(C(=O)NNC(=S)NC(=O)c2cc(-c3ccc(Cl)cc3)nc3ccccc23)cc1 | i | 4% | i | 13µM*
CC1(C(=O)NS(=O)(=O)c2ccccc2Cl)CCN1C(=O)c1cccc2ccccc12 (configuration not stated) | i | 6% | i | ?
C=CCOC(=O)C1=C[C@H](c2ccc(Br)cc2)[C@@H](CCCO)[C@H](OCC)O1 | i | 9% | i | 22µM*
CCOC(=O)[C@]12CCC=C1N(CCC1=CCCCC1)C(=O)[C@H](CC(=O)NCc1ccccc1)C2 | i | 8% | i | 0%
C=CCC[C@H](Cc1ccc(F)cc1)C(=O)OC[C@@H](Cc1c[nH]c2ccccc12)NC(=O)[C@H](CC=C)CC(=O)NCCO | ? | -9% | i | 17%
CCOc1ccc(Nc2c(S(=O)(=O)c3ccc(Cl)cc3)cnc3ccc(OCC)cc23)cc1 | ? | / | i | 29%
CN(N=O)c1ccc(C=C2C=Cc3ccccc32)cc1 | / | 1% | i | 4%
CSc1c(-c2ccccn2)c(N)nn1C(=O)C1CCC1 | i | -13% | i | 11µM*
COc1cc(Nc2nc(SCc3ccc(Cl)cc3)nc3ccccc23)cc(OC)c1 | i | / | i | ?
O=c1[nH]c2ccccc2c(O)c1-c1ccccc1 | i | 5% | i | 4%
CCOC(=O)C1=C(N)Oc2ccc3ccccc3c2C1c1cccnc1 (configuration not stated) | i | 2% | i | 8%
CCOc1cc(/C=N/NC(=O)COc2ccc(C)cc2)ccc1OC(=O)c1cccs1 | i | 1% | i | -6%
C(=C\c1nc(-c2cccnc2)no1)/c1ccccc1 | i | -7% | i | 2.2µM*
Brc1ccc(-c2nc3c4ccccc4ccn3c2Cc2ccccc2)cc1 | i | -30% | i | 12%
Cc1cc(F)ccc1S(=O)(=O)Nc1ccc2oc3c(c2c1)CC(C)CC3 (configuration not stated) | i | / | i | 35µM*
COc1cccc(C(=O)Nc2nnc(-c3cccs3)o2)c1 | i | 7% | ? | 0%
CCN(CCCNC(=O)C1CCC(=O)N1C1CCCC1)c1cccc(C)c1 (configuration not stated) | i | 1% | i | -3%

Compound activity (PubChem BioAssay)
